An excerpt weighted towards active compounds, which were near 7.5% of everything screened.
Vaccinia mCherry: inhibitors of vaccinia virus infection (mCherry reporter signal); Vaccinia virus mCherry reporter infection, fluorescence; 310,000 tested, 0.63% active; Potency, µM (highest dose often 36.5 µM), for the others: at the highest dose activity change, negative = inhibition, most hits filed as inhibitors; calls by dose curve; tested in A549 cells; further: potency means the concentration at half of the fitted maximal effect; nearly all actives have a fitted effect of over 35% in size
HCV inh: HCV inhibition; Huh7.5.1 HCVcc-Cre infection, luciferase reporter, 44 h; 340,000 tested, 3.4% active; Potency, µM (series often up to 41.8 µM), for the others: at the top dose activity change, negative = inhibition, actives largely listed as inhibitors; AID 651820; further: potency means the concentration at half of the fitted maximal effect
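HCVcc-Cre virus at an moi near 0.5 was added right after compound to cells cultured 4 h from seeding (1,000 cells/well). Luciferase activity was determined 44 h later, 15 min after substrate addition at RT.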
Giardia FBPA inh: blocks Giardia fructose-bisphosphate aldolase activity. 290,000 tested, 0.71% active. purified Giardia FBPA. Potency, µM (highest dose often 59.6 µM), for inactives: top-dose activity, negative = inhibition, most hits filed as inhibitors. A8B2U2; further: potency means the concentration at half of the fitted maximal effect; nearly all actives have a fitted effect of over 55% in size
Target sequence (A8B2U2 whole entry, looked up): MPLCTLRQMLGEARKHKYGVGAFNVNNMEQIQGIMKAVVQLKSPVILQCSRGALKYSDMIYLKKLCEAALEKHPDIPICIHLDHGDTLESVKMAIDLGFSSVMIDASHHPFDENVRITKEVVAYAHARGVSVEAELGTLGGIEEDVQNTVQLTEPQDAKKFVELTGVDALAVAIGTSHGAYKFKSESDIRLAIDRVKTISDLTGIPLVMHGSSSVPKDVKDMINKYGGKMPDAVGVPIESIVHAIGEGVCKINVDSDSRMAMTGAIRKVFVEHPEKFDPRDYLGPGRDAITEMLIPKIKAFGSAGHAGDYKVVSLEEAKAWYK
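40 nM FBPA preincubated 10 min at RT with compound (up to 57.5 uM final), then substrate plus GAPDH/TPI/NAD/arsenate coupling and diaphorase/resazurin added. Fluorescence read after 20 min at RT, 525/598 nm.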
Vaccinia Venus: vaccinia inhibition (Venus reporter). 330,000 tested, 0.46% active. Vaccinia virus Venus reporter expression, fluorescence. Potency, µM (top dose mostly 36.5 µM), without a hit: top-dose activity change, negative = inhibition, hits mostly inhibitors; calls by dose curve; tested in A549 cells; further: potency means the concentration at half of the fitted maximal effect; nearly all actives have a fitted effect of over 30% in size
FMDV inh: blocks foot and mouth disease virus; FMDV antiviral cell-based qHTS; Potency, µM (series often up to 57.9 µM), inactives show at the highest dose activity change, negative = inhibition, actives largely listed as inhibitors; 410,000 tested, 1.2% active; calls by dose curve; tested in HEK293T cells; further: read-out not given here; potency means the concentration at half of the fitted maximal effect; nearly all actives have a fitted effect of over 45% in size
HCMV antiviral: inhibitors of human cytomegalovirus | 410,000 tested, 4.5% active | HFF cells, HCMV-luciferase reporter, 72 h; active compounds read low | activity change, negative = inhibition, % at 57.5 µM | AID 1259415; in the data active means activity change below about -60%; inconclusive means no clear call, values can overlap the other calls; inactive means above about -39%
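After 16 h attachment at 37C, HFF cells received test compound and HCMV-luciferase (1 PFU/cell); reporter luminescence read 72 h later, data normalized against buffer-only and known inhibitor Salinomycin.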
An asterisk follows results filed as active; i = inactive; ? = inconclusive; · = no result given; + = active, no number. Unless noted, the call rests on the fitted dose curve; in most records, active means well fitted curve in the direction sought with a large enough effect; inconclusive means small, poorly fitted or top-dose-only effect, or another doubt; inactive means no such curve, though single readings can be large; an effect the other way counts as inactive or inconclusive. On the % scale 0 is the no-effect control and ±100 the full control effect.

SMILES | Vaccinia mCherry | HCV inh | Giardia FBPA inh | Vaccinia Venus | FMDV inh | HCMV antiviral
CN(C)S(=O)(=O)N(CC(=O)NCCSCc1cccc(Cl)c1)c1ccccc1 | -17.0% | · | · | 4.4% | -18.6% | -3.8
Cc1ccc(NC(=O)c2ccc(F)cc2F)cc1NS(C)(=O)=O | · | 3.3% | -3.4% | · | 17.2% | ?
O=C1CCCC2=C1C(c1ccccc1)C1C(=O)c3ccccc3C1=N2 (stereo not given) | ? | ? | -12.2% | ? | -19.2% | 19.7
Cc1ccc(-n2nc3c(N4CCC(C(=O)NC5CCC(C)CC5)CC4)nnc(C)c3c2C)cc1 (stereo not given) | ? | · | · | ? | -9.4% | -22.7
CCS(=O)(=O)c1ncc(Cl)c(C(=O)Nc2ccc(S(=O)(=O)N3CCC(C)CC3)cc2)n1 | ? | ? | -0.2% | 17.8µM* | 14.1µM* | -99.6*
O=C1CN(c2nc3nonc3nc2N2CCCCC2)CCN1 | -23.0% | 9.0% | 4.1% | -1.8% | -5.2% | 35.9
COc1ccc(-c2ccc(NC(=O)c3ccco3)cc2)nn1 | -16.4% | -19.8% | · | 2.0% | 11.2µM* | 7.2
CCN(CC)S(=O)(=O)c1csc(C(=O)NCc2ccccc2)c1 | · | ? | 3.7% | · | ? | -70.7*
c1ccc(N2CCN(c3ncnc4c3nc3n4CCCCC3)CC2)cc1 | ? | · | · | ? | 10µM* | -76.1*
CNC(=O)COC(=O)c1ccccc1NC(=O)c1ccco1 | -0.5% | -9.8% | 10.4% | 8.3% | -14.1% | -100.8*
CCN(CC)S(=O)(=O)c1ccc(/C=C/C(=O)Nc2ccc(N3CCOCC3)cc2)cc1 | · | 12.6µM* | -0.3% | · | ? | -83.2*
Cn1nnc2c[n+](CC(=O)c3ccc(Cl)cc3)cc(Br)c21 | ? | ? | ? | -21.1% | ? | -96.0*
CC(C)c1ccc(NC(=O)[C@H](Cc2c[nH]c3ccccc23)NC(=O)[C@@H]2Cc3ccccc3CN2)cc1 | ? | 4.47µM* | ? | 19.6% | 2.7% | ·
Cc1ccsc1/C=N/Nc1ccc(F)cc1F | ? | 13.3% | -1.8% | 6.7% | 45.9% | 33.7
Cn1c(CCN2CCN(c3ccccn3)CC2)nc2cc(NS(=O)(=O)c3ccccc3)ccc21 | · | 10µM* | -3.6% | · | ? | +
CCc1ccc(C(C)NC(=O)/C=C/c2ccc(Br)cc2)cc1 (stereo not given) | -8.5% | -3.9% | 3.8% | -12.8% | -13.0% | -18.3
O=C(CN1c2cccc3cccc(c23)S1(=O)=O)NC1CCCCC1 | · | ? | · | · | -12.7% | -17.3
CCOC(=O)C1(CCCc2ccccc2)CCN(Cc2nccn2CC)CC1 | -1.6% | 10µM* | 7.0% | -2.0% | ? | ?
CC1CCN(C(=O)CN2C(=O)NC(C)(c3ccc4ccccc4c3)C2=O)CC1 (stereo not given) | -17.9% | -1.8% | · | -5.5% | -22.3% | 140.4
O=C(c1ccccc1)c1ccc(Cn2cc(-c3ccccc3)nn2)cc1 | -5.2% | 1.41µM* | -10.6% | -23.2% | -6.1% | ?
COc1ccc(C(=O)N=c2sc3c(C)ccc(OC)c3n2C)cc1OC | · | 15.8µM* | -6.7% | · | 43.5% | 82.6
O=C1c2ccccc2C(=O)c2[nH]cnc21 | ? | -21.1% | ? | ? | -16.8% | -26.2
CC(C)Cn1c(C(C)C)nc([N+](=O)[O-])c1S(=O)(=O)c1ccc(F)cc1 | · | ? | 2.4% | · | 15.8µM* | -72.1*
CCOC(=O)c1c(NC(C)=O)sc2c(OCCN(CC)CC)c(Br)ccc12 | · | 12.6µM* | -0.5% | · | -3.1% | ?
CCOC(=O)c1c(NC(NC(C)=O)C(Cl)(Cl)Cl)sc2c1CCCC2 (stereo not given) | -16.3% | 10µM* | -6.1% | -22.2% | ? | ?
